Data from PubChem BioAssay (NCATS).
Unmarked numbers belong to inactive results. Results filed as inconclusive are left out. A call without a number means that no potency is given here. The source made the active and inactive calls. Unless noted, calls come from the whole dose curve; as a rule, active = well fitted curve in the direction sought with a large enough effect; inconclusive = small, poorly fitted or top-dose-only effect, or another doubt; inactive = no such curve, though single readings can be large; an effect the other way counts as inactive or inconclusive.

How the values were obtained:
[1] = molecular target: Tyrosine-protein kinase Yes (Homo sapiens) (UniProt P07947); experiment: qHTS for small molecule inhibitors of Yes1 kinase: Primary Screen (AID 686947); conditions: Yes1 kinase biochemical qHTS inhibition; series mostly up to 76.9 µM; note: nearly all actives have a fitted effect of over 60% in size
Chain of Tyrosine-protein kinase Yes (Homo sapiens) (P07947 whole entry, looked up): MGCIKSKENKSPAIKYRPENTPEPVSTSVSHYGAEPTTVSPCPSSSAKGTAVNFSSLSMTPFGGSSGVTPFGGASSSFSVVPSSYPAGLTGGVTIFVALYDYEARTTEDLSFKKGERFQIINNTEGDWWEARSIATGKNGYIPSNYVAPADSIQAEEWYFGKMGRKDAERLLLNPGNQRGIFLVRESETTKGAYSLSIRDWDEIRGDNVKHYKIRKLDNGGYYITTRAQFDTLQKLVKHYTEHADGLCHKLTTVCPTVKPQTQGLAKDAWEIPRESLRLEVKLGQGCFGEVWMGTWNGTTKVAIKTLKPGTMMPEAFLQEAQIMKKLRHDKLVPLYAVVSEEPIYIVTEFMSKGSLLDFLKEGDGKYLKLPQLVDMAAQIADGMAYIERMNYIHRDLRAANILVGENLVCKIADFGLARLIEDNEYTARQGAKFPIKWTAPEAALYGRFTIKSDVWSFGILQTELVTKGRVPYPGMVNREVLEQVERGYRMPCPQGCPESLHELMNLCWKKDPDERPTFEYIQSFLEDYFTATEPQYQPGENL
Procedure, shortened: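 Yes1 (4 nM) preincubated 20 min with compound, then 60 min room-temperature reaction with 0.1 mM ATP and 0.3 mg/mL poly(E4Y) in pH 7.5 Tris, 10 mM MgCl2. ADP measured by ADP-Glo luminescence, normalised to enzyme/no-enzyme controls.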

[2] = qHTS for small molecule inhibitors of Yes1 kinase: Counter Assay (AID 686950); conditions: series mostly up to 76.9 µM;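 note: no kinase present so only ADP-Glo detection of a fixed ADP amount is tested; luminescence from ADP-Glo reporting ADP in a fixed ATP and ADP mixture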
Procedure, shortened: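 Enzyme-free ADP-Glo interference check: compounds were preincubated 20 min in buffer, then an ATP/ADP mix (0.08 mM ATP, 0.02 mM ADP final) was added for 60 min at room temperature before two-step ADP-Glo luminescence detection.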

[3] = qHTS Assay for Identifying Gametocytocidal Compounds (AID 743244); note: potency is the fitted concentration of half-maximal effect; conditions: P. falciparum 3D7 stage III-V gametocytes, alamarBlue, 72 h
Procedure, shortened: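 Late gametocytes (III–V), P. falciparum 3D7; 72 h drug, then 24 h alamarBlue; resazurin reduction read by fluorescence.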

[4] = molecular target: Cytochrome P450 3A4 (Homo sapiens) (UniProt P08684); experiment: qHTS Assay for Inhibitors and Substrates of Cytochrome P450 3A4 (AID 884); conditions: recombinant CYP3A4, Luciferin-PPXE luminescence; series mostly up to 57.1 µM; note: potency is the fitted concentration of half-maximal effect; nearly all actives have a fitted effect of over 50% in size
Chain of Cytochrome P450 3A4 (Homo sapiens) (P08684 whole entry, looked up): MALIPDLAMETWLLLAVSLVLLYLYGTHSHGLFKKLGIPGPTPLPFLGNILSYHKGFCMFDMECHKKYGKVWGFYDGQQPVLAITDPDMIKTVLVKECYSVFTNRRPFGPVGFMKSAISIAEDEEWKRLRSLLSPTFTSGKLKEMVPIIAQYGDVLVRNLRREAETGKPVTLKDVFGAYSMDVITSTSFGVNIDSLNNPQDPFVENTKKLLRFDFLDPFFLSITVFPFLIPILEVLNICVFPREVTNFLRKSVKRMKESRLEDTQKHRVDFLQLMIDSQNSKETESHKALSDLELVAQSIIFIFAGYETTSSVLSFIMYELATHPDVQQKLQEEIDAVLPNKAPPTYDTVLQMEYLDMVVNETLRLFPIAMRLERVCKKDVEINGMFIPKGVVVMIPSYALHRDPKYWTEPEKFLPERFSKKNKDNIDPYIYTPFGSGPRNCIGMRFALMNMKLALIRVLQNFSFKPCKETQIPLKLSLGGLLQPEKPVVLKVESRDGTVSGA
Procedure, shortened: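 20 nM human CYP3A4 with 25 uM Luciferin-PPXE (at KM) in 200 mM KPO4, preincubated 10 min with compound; NADPH regeneration started a 60 min RT reaction. Luciferin detected by luminescence, normalized to 57 uM ketoconazole as full inhibition.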

[5] = molecular target: Cytochrome P450 3A4 (Homo sapiens) (UniProt P08684); experiment: qHTS Assay for Activators of Cytochrome P450 3A4 (AID 885); conditions: recombinant CYP3A4, Luciferin-PPXE luminescence, 60 min; series mostly up to 57.1 µM; note: nearly all actives have a fitted effect of over 65% in size
Procedure, shortened: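 Steps: enzyme/substrate mix dispensed; compound added, 10 min RT; NADPH regeneration solution added, 60 min RT; luciferin detection buffer stops reaction; 20 min later luminescence measured.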

[6] = Primary qHTS for inhibitors of SARS-S pseudo-typed particle cell entry (AID 1479145; calls by dose curve; note: potency is the fitted concentration of half-maximal effect; nearly all actives have a fitted effect of over 45% in size); conditions: SARS-S pseudotyped particle cell entry, luciferase reporter; series mostly up to 57.1 µM
[7] = Confirmatory qHTS for activators (rescue) of SARS-CoV-2 Cytopathic Effect (CPE) (AID 1508606; calls by dose curve; note: potency is the fitted concentration of half-maximal effect; nearly all actives have a fitted effect of over 70% in size); conditions: Vero E6 SARS-CoV-2 CPE rescue, viability luminescence; series mostly up to 20 µM
[8] = molecular target: Nuclear receptor subfamily 1 group I member 3 (Homo sapiens) (UniProt Q14994); experiment: Primary qHTS for antagonist of constitutive androstane receptor (CAR) against the NCATS DSHEA and TCM libraries (AID 1794836); conditions: CAR reporter cell assay, antagonist mode, luciferase; series mostly up to 40 µM
Chain of Nuclear receptor subfamily 1 group I member 3 (Homo sapiens) (Q14994 whole entry, looked up): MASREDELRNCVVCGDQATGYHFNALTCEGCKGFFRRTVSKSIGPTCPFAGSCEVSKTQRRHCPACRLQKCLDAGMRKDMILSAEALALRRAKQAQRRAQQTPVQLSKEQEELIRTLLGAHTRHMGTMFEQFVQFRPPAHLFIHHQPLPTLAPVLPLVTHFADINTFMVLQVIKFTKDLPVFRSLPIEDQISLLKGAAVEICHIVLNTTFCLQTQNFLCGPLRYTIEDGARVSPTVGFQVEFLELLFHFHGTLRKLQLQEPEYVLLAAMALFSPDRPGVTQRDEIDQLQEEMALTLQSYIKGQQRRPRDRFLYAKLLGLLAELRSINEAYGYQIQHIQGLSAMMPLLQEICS
Procedure, shortened: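 HepG2 cells stably carrying hCAR and a CYP2B6 luciferase reporter (2,500 cells/well) attached for 5 h, then received compounds with 48 uM CITCO for 24 h at 37C. ONE-Glo luminescence read antagonism; CellTiter-Fluor (405/540 nm) gave viability.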

[9] = molecular target: Cytochrome P450 2C9 (Homo sapiens) (UniProt P11712); experiment: qHTS for inhibitors of CYP2C9 against the NCATS DSHEA and TCM libraries (AID 1919973); conditions: recombinant CYP2C9 enzyme activity, luminescence; series mostly up to 34.1 µM;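 note: luminogenic pro-luciferin CYP2C9 substrate turned into luciferin with NADPH regeneration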
Chain of Cytochrome P450 2C9 (Homo sapiens) (P11712 whole entry, looked up, canonical isoform): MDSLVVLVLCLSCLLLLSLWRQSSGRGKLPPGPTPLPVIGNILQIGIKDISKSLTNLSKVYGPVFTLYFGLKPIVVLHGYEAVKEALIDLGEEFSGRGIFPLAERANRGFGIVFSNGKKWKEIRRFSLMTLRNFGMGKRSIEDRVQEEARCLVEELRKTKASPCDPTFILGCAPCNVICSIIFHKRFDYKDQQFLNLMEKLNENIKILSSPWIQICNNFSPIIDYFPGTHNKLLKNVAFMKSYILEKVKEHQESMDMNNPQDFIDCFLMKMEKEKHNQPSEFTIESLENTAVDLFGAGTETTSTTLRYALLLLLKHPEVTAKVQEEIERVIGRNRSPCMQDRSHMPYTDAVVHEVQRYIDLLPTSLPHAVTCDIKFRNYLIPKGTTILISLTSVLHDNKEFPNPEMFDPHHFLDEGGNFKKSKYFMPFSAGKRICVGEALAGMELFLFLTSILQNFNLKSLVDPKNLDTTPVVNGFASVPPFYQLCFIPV
Procedure, shortened: (§1)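 Read-out is luminescence after P450-Glo detection (30 min, RT). Before that: 15 min compound–enzyme preincubation, then 30-45 min reaction with 1x NADPH regeneration solution, substrate concentration isoform-specific.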

[10] = molecular target: Cytochrome P450 2C19 (Homo sapiens) (UniProt P33261); experiment: qHTS for inhibitors of CYP2C19 against the NCATS DSHEA and TCM libraries (AID 1919974); conditions: CYP2C19 enzyme inhibition, luminescence qHTS; series mostly up to 34.1 µM;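 note: luminescence from luciferin released by CYP2C19 oxidation of a pro-luciferin substrate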
Chain of Cytochrome P450 2C19 (Homo sapiens) (P33261 whole entry, looked up): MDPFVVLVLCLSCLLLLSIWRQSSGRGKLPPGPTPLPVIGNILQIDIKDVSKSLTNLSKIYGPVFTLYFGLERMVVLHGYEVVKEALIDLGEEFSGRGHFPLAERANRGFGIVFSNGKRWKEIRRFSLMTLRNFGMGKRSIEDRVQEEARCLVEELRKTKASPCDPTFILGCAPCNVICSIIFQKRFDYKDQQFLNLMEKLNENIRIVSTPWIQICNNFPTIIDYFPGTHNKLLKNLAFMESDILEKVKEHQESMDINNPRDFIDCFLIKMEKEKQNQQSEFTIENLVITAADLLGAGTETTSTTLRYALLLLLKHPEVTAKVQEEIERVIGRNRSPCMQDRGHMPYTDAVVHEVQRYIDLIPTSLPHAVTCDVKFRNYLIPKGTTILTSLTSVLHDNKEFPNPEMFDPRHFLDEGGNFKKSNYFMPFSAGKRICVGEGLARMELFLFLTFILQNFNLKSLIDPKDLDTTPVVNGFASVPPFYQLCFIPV
Procedure, shortened: as §1

[11] = KB-8-5-11 P-gp reporter qHTS against the NCATS DSHEA and TCM libraries (AID 1919977); conditions: KB-8-5-11 cells; series mostly up to 26.1 µM
Procedure, shortened: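 P-gp-overexpressing KB-8-5-11 cells (500/well) were plated in colchicine-free DMEM with 10% FBS, attached ~4 h, then exposed to substance titrations for ~72 h at 37C. Viability was read by CellTiter-Glo luminescence.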

[12] = Dual reporter qHTS for agonist of Pregnane X Receptor (hPXR) against the NCATS DSHEA and TCM libraries: Fluorescence readout (AID 1920058); conditions: PXR dual reporter cells; series mostly up to 40 µM
Procedure, shortened: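 HepG2 hPXR-Luc, 2000 cells/well, 5 h attach; cpds ~24 h, 37 °C/5% CO2; CellTiter-Fluor 1 h; fluor. Ex/Em 405/540 nm = viability.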

[13] = molecular target: Nuclear receptor subfamily 1 group I member 2 (Homo sapiens) (UniProt O75469); experiment: Dual reporter qHTS for agonist of Pregnane X Receptor (hPXR) against the NCATS DSHEA and TCM libraries: Luminescence readout (AID 1920059); conditions: hPXR dual reporter cells, luciferase luminescence agonist; series mostly up to 40 µM
Chain of Nuclear receptor subfamily 1 group I member 2 (Homo sapiens) (O75469 whole entry, looked up): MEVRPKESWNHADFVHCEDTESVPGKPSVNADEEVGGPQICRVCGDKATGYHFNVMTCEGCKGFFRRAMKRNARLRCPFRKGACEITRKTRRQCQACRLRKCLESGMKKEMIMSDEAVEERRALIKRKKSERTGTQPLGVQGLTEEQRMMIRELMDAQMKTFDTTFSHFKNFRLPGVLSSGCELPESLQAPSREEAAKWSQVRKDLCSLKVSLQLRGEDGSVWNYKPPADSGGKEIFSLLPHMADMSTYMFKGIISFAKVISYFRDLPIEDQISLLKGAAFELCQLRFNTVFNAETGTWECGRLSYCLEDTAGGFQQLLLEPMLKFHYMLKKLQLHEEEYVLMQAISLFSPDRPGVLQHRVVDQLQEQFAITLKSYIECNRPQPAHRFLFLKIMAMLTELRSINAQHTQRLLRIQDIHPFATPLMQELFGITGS
Procedure, shortened: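 hPXR-LucHepG2 cells in phenol red-free DMEM with 5% charcoal-stripped FBS, 2000 cells/well, attached 5 h, then exposed 24 h at 37C to compounds; rifampicin as positive agonist control (2.8 nM–92 uM). Luciferase luminescence read.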

[14] = qHTS for differential inhibitors of proliferation of Plasmodium falciparum line 3D7 (AID 1876);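 note: parasite growth measured after three days of culture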; conditions: P. falciparum 3D7 proliferation inhibition; series mostly up to 28.7 µM
[15] = qHTS for differential inhibitors of proliferation of Plasmodium falciparum line Dd2 (AID 1882); conditions: Potency: Plasmodium falciparum Dd2 proliferation inhibition; series mostly up to 28.7 µM; note: nearly all actives have a fitted effect of over 65% in size
Procedure, shortened: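 Dd2-infected erythrocytes (0.3% parasitemia, 2.5% hematocrit final) incubated with compound 72 h at 37 C, 5% CO2; lysed with saponin/Triton buffer containing SYBR Green I, incubated overnight in the dark, then read by fluorescence (485/535 nm). Normalized to 0.29 uM artemisinin and DMSO.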

[16] = qHTS for differential inhibitors of proliferation of Plasmodium falciparum line HB3 (AID 1886); conditions: Potency: Plasmodium falciparum HB3 proliferation inhibition; series mostly up to 28.7 µM;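 note: parasites grown with compound for 72 h before SYBR Green readout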
[17] = molecular target: Galactokinase (Homo sapiens) (UniProt P51570); experiment: qHTS Validation Assay for Inhibitors of Human Galactokinase (GALK) (AID 493189); conditions: purified human GALK enzyme activity, qHTS 7-point titration; series mostly up to 57.5 µM
Chain of Galactokinase (Homo sapiens) (P51570 whole entry, looked up): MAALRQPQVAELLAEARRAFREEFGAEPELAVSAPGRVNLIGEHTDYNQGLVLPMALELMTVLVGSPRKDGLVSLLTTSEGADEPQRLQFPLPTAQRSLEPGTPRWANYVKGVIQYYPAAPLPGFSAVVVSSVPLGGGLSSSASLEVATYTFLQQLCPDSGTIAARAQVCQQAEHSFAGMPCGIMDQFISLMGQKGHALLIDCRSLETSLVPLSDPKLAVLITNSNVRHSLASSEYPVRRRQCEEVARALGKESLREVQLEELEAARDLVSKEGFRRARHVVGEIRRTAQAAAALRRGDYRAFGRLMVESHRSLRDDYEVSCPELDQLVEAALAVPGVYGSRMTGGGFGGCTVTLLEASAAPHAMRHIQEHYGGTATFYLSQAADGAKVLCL
Procedure, shortened: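 GALK (5 nM) with 35 uM ATP and 100 uM galactose in HEPES pH8.0, MgCl2, NaCl, DTT, BSA; 1 h at room temperature. Residual ATP read by Kinase-Glo Plus luminescence after 10 min.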

[18] = qHTS for differential inhibitors of proliferation of Plasmodium falciparum line 7G8 (AID 1815); conditions: Plasmodium falciparum 7G8 proliferation inhibition; series mostly up to 28.7 µM;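 note: potency is the fitted concentration of half-maximal effect; parasite growth measured after three days of incubation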
[19] = qHTS for differential inhibitors of proliferation of Plasmodium falciparum line GB4 (AID 1816); conditions: Potency: Plasmodium falciparum GB4 proliferation inhibition; series mostly up to 28.7 µM;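 note: potency is the fitted concentration of half-maximal effect; parasite growth measured after 72 h incubation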
[20] = molecular target: RecQ-like DNA helicase BLM (Homo sapiens) (UniProt P54132); experiment: qHTS Validation Assay for Inhibitors of Bloom's syndrome helicase (BLM) (AID 2364); conditions: BLM helicase DNA unwinding, fluorescence, in vitro; series mostly up to 57.1 µM
Chain of RecQ-like DNA helicase BLM (Homo sapiens) (P54132 whole entry, looked up): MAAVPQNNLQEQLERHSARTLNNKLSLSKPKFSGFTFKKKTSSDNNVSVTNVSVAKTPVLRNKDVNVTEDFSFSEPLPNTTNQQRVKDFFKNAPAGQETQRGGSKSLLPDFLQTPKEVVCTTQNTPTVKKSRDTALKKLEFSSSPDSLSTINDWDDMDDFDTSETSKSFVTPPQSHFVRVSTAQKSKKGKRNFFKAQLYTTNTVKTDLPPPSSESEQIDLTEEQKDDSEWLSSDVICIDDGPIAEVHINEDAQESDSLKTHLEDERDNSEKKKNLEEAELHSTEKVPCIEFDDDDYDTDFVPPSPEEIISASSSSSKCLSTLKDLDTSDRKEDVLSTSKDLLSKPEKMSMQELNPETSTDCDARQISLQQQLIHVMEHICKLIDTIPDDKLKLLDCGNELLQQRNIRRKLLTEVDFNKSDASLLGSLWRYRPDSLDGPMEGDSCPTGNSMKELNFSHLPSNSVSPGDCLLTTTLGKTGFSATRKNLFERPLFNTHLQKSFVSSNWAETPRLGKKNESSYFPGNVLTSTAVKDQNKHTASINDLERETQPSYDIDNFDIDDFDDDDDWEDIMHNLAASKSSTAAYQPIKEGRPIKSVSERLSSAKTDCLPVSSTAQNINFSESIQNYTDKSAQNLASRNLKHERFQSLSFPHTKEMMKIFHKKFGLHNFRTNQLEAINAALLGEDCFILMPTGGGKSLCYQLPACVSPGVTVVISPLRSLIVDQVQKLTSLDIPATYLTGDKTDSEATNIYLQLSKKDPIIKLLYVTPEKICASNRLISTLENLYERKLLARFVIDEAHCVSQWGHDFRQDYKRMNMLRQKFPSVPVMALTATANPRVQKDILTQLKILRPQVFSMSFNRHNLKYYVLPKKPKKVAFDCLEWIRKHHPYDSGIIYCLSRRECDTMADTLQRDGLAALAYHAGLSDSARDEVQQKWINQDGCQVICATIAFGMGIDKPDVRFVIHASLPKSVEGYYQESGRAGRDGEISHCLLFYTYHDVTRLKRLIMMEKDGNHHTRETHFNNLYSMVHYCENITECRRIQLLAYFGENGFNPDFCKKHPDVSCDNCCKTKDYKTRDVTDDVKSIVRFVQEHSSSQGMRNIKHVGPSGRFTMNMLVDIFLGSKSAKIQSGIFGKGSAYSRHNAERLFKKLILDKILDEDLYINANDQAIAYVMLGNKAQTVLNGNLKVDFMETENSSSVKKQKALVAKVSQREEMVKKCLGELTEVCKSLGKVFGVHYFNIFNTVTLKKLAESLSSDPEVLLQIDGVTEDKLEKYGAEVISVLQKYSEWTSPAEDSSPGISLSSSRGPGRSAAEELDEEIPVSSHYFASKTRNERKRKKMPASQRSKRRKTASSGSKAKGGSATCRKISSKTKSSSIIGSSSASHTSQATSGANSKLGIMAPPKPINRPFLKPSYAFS
Procedure, shortened: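 BLM 50 nM in 25 mM Tris-HCl pH 8.0, 5 mM NaCl, 2 mM MgCl2, 1 mM DTT, 0.01% Tween-20, 2.5 ug/ml poly(dI-dC); 15 min cpd preinc, RT. Start: 200 nM forked DNA + 2 mM ATP (final). TAMRA read, 2 reads 2 h apart.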

COC(=O)[C@]12CCC(C)(C)C[C@H]1[C@H]1C(=O)C=C3[C@@]4(C)C=C(C#N)C(=O)C(C)(C)[C@@H]4CC[C@@]3(C)[C@]1(C)CC2
outcome [1]: inactive
outcome [2]: inactive
Potency [3]: 5.01 µM (active)

CC(C)(O)/C=C\C(=O)[C@](C)(O)[C@H]1[C@H](O)C[C@]2(C)[C@@H]3CC=C4[C@@H](C=C(O)C(=O)C4(C)C)[C@]3(C)C(=O)C[C@@]12C
Potency [4]: 0.398 µM (active)
activity change, positive = activation [5]: -93.2% [at 11.4 µM]

Cc1c(N)nc([C@H](CC(N)=O)NC[C@@H](N)C(N)=O)nc1C(=O)N[C@H](C(=O)N[C@@H](C)[C@H](O)[C@@H](C)C(=O)N[C@@H](C(=O)NCCc1nc(-c2nc(C(=O)NCCC[S+](C)C)cs2)cs1)[C@@H](C)O)C(O[C@H]1O[C@H](CO)[C@H](O)[C@@H](O)[C@H]1O[C@H]1O[C@H](CO)[C@@H](O)[C@H](OC(N)=O)[C@@H]1O)c1cnc[nH]1 (stereo not given in full)
Potency [6]: 14.1 µM (active)

CCCCCCC(C)(C)c1cc(O)c2c(c1)OC(C)(C)C1CC=C(CO)C[C@H]21 (stereo not given in full)
Potency [7]: 10 µM (active)

N#CC(O[C@@H]1O[C@H](CO[C@@H]2O[C@H](CO)[C@@H](O)[C@H](O)[C@H]2O)[C@@H](O)[C@H](O)[C@H]1O)c1ccccc1 (stereo not given in full)
Potency [8]: inactive
Potency [9]: inactive
Potency [10]: inactive
Potency [11]: inactive
outcome [12]: inactive
Potency [13]: inactive

CCCN1CCC[C@@H](c2cccc(C#N)c2)C1
Potency [14]: inactive
Potency [15]: inactive
Potency [16]: inactive
outcome [17]: inactive

C=CCN1CC[C@@]2(C)c3cc(O)ccc3CC1[C@@H]2C
Potency [18]: 7.94 µM (active)
Potency [19]: 12.6 µM (active)
outcome [20]: inactive
